In PubChem BioAssay (NCATS):
Several values for one entry are separate records, joined by “and”; a condition that tells them apart may be missing. Equal values may be shown once. Results filed as inconclusive are left out. Unmarked numbers belong to inactive results. Activity calls are given as the source filed them. Calls follow the shape of the dose curve; as a rule, active = well fitted cell-killing curve with a large enough effect; inconclusive = small, poorly fitted or top-dose-only effect; inactive = no such curve, though single readings can be large or run the other way.

Test: qHTS of pediatric cancer cell lines to identify multiple opportunities for drug repurposing: Primary screen for A673 cells (AID 1347092); also: nearly all actives have a fitted effect of over 45% in size
Conditions: A673 Ewing sarcoma viability, CellTiter-Glo ATP luminescence, 48 h; series mostly up to 46 µM; activity change, negative = cytotoxic: at the top concentration
Excerpt: Drug repurposing or repositioning has been offered as a strategy for drug development in oncology programs. This approach has special potential for childhood cancers and other rare or orphan diseases, where the expected return on new drug development has been a disincentive to pharmaceuticals. […] In this project we exploit the poly-pharmacology of drugs to discover new indications via phenotypic screening of a panel of 19 well-characterized cell lines derived from solid tumors seen in children and adolescents. The goal is to identify approved drugs with previously unrecognized anticancer properties that has the potential to reveal new mechanisms and biological processes involved in carcinogenesis or drug resistance. We employed a titration-based paradigm (quantitative high-throughput screening or qHTS), where all compounds were tested at multiple concentrations for their effect on cell viability. Concentration-response curves (CRCs) were derived directly from the primary screen, and both potency and efficacy values were used to identify compounds with robust bioactivity profiles. We screened the NIH Chemical Genomics Center (NCGC) Pharmaceutical Collection (NPC) and Mechanism Interrogation Plate (MIPE) small molecule collections of approved and investigational compounds against these cell lines; and measured metabolically active cells after 48 hours of compound treatment as a proxy for cell viability. […] Assay Submitter: Nathalia J. Martinez, National Center for Advancing Translational Sciences, National Institutes of Health, Rockville, MD, USA; email: natalia.martinez@nih.gov. Shen, M et al. Quantitative high-throughput phenotypic screening of pediatric cancer cell lines identifies multiple opportunities for drug repurposing. Oncotarget 2017 Dec 19;9(4):4758-4772. PMID 29435139.
The cells were obtained from University of North Carolina (UNC), Pediatric Preclinical Testing Program (PPT), and Coriell Institute (CI). qHTS cell viability assay: Cells were assayed in growth media at a density of 500-1,000 cells/well. Five microliters of cells were dispensed into 1,536-well, white, solid-bottom, TC-treated plates (Greiner Bio One) using a multidrop dispenser and incubated at 37 degrees C, 5% CO2, under a humidified atmosphere for 5 hours. Twenty-three nanoliters of compounds and controls (neutral control DMSO or positive control bortezomib at final concentration of 2.3 uM) were subsequently transferred by Kalypsys pintool. For primary screens, the MIPE collection was tested at 11-point dilutions (final concentrations range from 0.78 nM to 46 µM) and the NPC collection at 8-point dilutions (final concentrations range from 0.59 nM to 46 µM). Compounds tested in follow-up screens were assayed at 11-point dilutions. Cells were incubated for 48 hours, followed by addition of 3 uL of CellTiter-Glo (Promega). After a 15min incubation at room temperature, samples were analyzed for luminescence intensity using a ViewLux High-throughput CCD imager equipped with clear filters.
% is scaled to controls: 0 for no effect and ±100 for the full control effect; potency is read from the fitted curve at half-maximal effect.

Q: Which “activity change, negative = cytotoxic” value does the source give for `NC[C@@H]1O[C@@H](O[C@H]2[C@@H](O)[C@H](O[C@@H]3[C@@H](O)[C@@H](N)C[C@H](N)[C@H]3O[C@H]3O[C@H](CN)[C@@H](O)[C@@H](O)[C@H]3N)O[C@H]2CO)[C@H](N)[C@@H](O)[C@@H]1O` here?
A: 6.19%

Q: Which “activity change, negative = cytotoxic” value does the source give for `CCC(=O)O[C@]1(C(=O)CO)CC[C@H]2[C@@H]3CCC4=CC(=O)CC[C@]4(C)[C@@H]3CC[C@@]21C` here?
A: -19.9%

Q: With `O=C(NC1CCOCC1)c1ccc(-c2cc(-c3cn[nH]c3-c3ccccn3)ccn2)cc1` as the compound, how does the “activity change, negative = cytotoxic” value read?
A: 2.58%

Q: Which “activity change, negative = cytotoxic” value does the source give for `CNC(=O)c1ccc2cc(C3(O)CCn4cncc43)ccc2c1` (stereo not given) here?
A: 1.54%

Q: For `CC(C)(C)c1cc(C(=O)O)c(NC(=O)Nc2ccc3[nH]ncc3c2)s1`, which “activity change, negative = cytotoxic” value is on record?
A: -11.1%

Q: With `O=C1c2c(O)cc(O)cc2O[C@H](c2cc(O)c(O)c(O)c2)[C@H]1O` as the compound, how does the Potency read?
A: 14.8 µM (active)

Q: For `N[C@H](CSC(c1ccccc1)(c1ccccc1)c1ccccc1)C(=O)O`, which Potency is on record?
A: 9.35 µM (active)

Q: Which Potency does the source give for `O=C(O)C=Cc1ccc(O)c(O)c1` here?
A: 11.8 µM (active)

Q: Which “activity change, negative = cytotoxic” value does the source give for `COC(=O)[C@@H]1[C@H]2C[C@H]3c4[nH]c5ccccc5c4CCN3C[C@@H]2CC[C@@H]1O` here?
A: 0.15%

Q: With `Cc1ccccc1C(C(=O)NC1CCCCC1)N(C(=O)Cn1ccnc1C)c1cccc(F)c1` (stereo not given) as the compound, how does the “activity change, negative = cytotoxic” value read?
A: -5.32%

Q: With `O=C(O)[C@H]1O[C@H](Oc2cc3oc(-c4ccccc4)cc(=O)c3c(O)c2O)[C@H](O)[C@@H](O)[C@H]1O` as the compound, how does the “activity change, negative = cytotoxic” value read?
A: -12.9%

Q: Which “activity change, negative = cytotoxic” value does the source give for `CO[C@H]1C=CO[C@@]2(C)Oc3c(C)c(O)c4c(O)c(c5c(c4c3C2=O)NC2(CCN(CC(C)C)CC2)N=5)=NC(=O)C(C)=CC=C[C@H](C)[C@H](O)[C@@H](C)[C@@H](O)[C@@H](C)[C@H](OC(C)=O)[C@H]1C` here?
A: -22.6%

Q: Which Potency does the source give for `C[C@H](NC(=O)C(=O)Nc1ccccc1C(C)(C)C)C(=O)N[C@@H](CC(=O)O)C(=O)COc1c(F)c(F)cc(F)c1F` here?
A: 23.5 µM (active)

Q: For `C=C1C(=O)[C@@]23C(CC[C@@H]1[C@H]2O)[C@@]12CO[C@]3(O)[C@@H](O)[C@@H]1C(C)(C)CC[C@@H]2O` (stereo not given in full), which Potency is on record?
A: 3.72 µM (active)

Q: For `O=c1cc(CN2CCOCC2)occ1OCCCCCSc1ccnc2cc(C(F)(F)F)ccc12`, which Potency is on record?
A: 14.8 µM (active)

Q: For `COc1cc2ncnc(Nc3ccc(F)c(Cl)c3)c2cc1OCCCN1CCOCC1`, which Potency is on record?
A: 1.71 µM (active) and 21.1 µM (active)

Q: For `CC(C)=CC[C@@H](O)C1=CC(=O)c2c(O)ccc(O)c2C1=O`, which Potency is on record?
A: 0.935 µM (active)

Q: Which Potency does the source give for `O=C(CCCCCCC(=O)Nc1ccccc1)NO` here?
A: 3.35 µM (active) and 4.69 µM (active)

Q: With `CO[C@H]1C[C@@H]2CC[C@@H](C)[C@@](O)(O2)C(=O)C(=O)N2CCCC[C@@H]2C(=O)O[C@H]([C@@H](C)C[C@@H]2CC[C@H](O)[C@H](OC)C2)CC(=O)[C@H](C)C=C(C)[C@@H](O)[C@@H](OC)C(=O)[C@H](C)C[C@H](C)C=CC=CC=C1C` as the compound, how does the “activity change, negative = cytotoxic” value read?
A: -36.1%

Q: Which “activity change, negative = cytotoxic” value does the source give for `O=C1C[C@@H](c2ccc(O)cc2)Oc2cc(O)cc(O)c21` here?
A: -18%

Q: Which “activity change, negative = cytotoxic” value does the source give for `C[C@H]1[C@H](NC(=O)C(=NOC(C)(C)C(=O)O)c2csc(N)n2)C(=O)N1S(=O)(=O)O` here?
A: -4.99%

Q: For `CC#CCn1c(N2CCC[C@@H](N)C2)nc2c1c(=O)n(Cc1nc(C)c3ccccc3n1)c(=O)n2C`, which Potency is on record?
A: 23.5 µM (active)

Q: Which “activity change, negative = cytotoxic” value does the source give for `O=C(CCN1CCN(C(=O)OCc2cc(Cl)cc(Cl)c2)CC1)c1ccc2[nH]c(=O)oc2c1` here?
A: -25.9%

Q: Which Potency does the source give for `CC1(C)O[C@H]2C[C@@H]3[C@H]4CCC5=CC(=O)C=C[C@]5(C)[C@@]4(F)[C@@H](O)C[C@]3(C)[C@]2(C(=O)CO)O1` here?
A: 3.72 µM (active)

Q: For `CCCNC(=O)NS(=O)(=O)c1ccc(Cl)cc1`, which “activity change, negative = cytotoxic” value is on record?
A: 7.63%

Q: Which “activity change, negative = cytotoxic” value does the source give for `C[N+](C)(C)CC(=O)O` here?
A: 9.48%

Q: With `CO[C@H]1C[C@@H]2CC[C@@H](C)[C@@](O)(O2)C(=O)C(=O)N2CCCC[C@@H]2C(=O)O[C@H]([C@H](C)C[C@@H]2CC[C@H](OCCO)[C@H](OC)C2)CC(=O)[C@H](C)C=C(C)[C@@H](O)[C@@H](OC)C(=O)[C@H](C)C[C@H](C)C=CC=CC=C1C` as the compound, how does the Potency read?
A: 11.8 µM (active)

Q: Which “activity change, negative = cytotoxic” value does the source give for `O=C(Nc1c(Cl)cncc1Cl)c1ccc(OC(F)F)c(OCC2CC2)c1` here?
A: -16.6%

Q: Which “activity change, negative = cytotoxic” value does the source give for `N#C[C@H]1C[C@H]2C[C@@H]2N1C(=O)[C@@H](N)C12CC3CC(CC(O)(C3)C1)C2` here?
A: -17.9%

Q: Which Potency does the source give for `Cc1cc(OCCCc2c(C(=O)O)n(Cc3cccnc3)c3c(-c4c(COc5ccc(N6CCN([S+](C)(=O)[O-])CC6)cc5)nn(C)c4C)cccc23)cc(C)c1Cl` here?
A: 23.5 µM (active)

Q: Which “activity change, negative = cytotoxic” value does the source give for `CCC(CC)[C@H](NC(C)=O)[C@@H]1[C@H](O)[C@@H](C(=O)O)C[C@@H]1N=C(N)N` here?
A: -7.12%

Q: For `CCCCCN(C)CCC(O)(P(=O)(O)O)P(=O)(O)O`, which “activity change, negative = cytotoxic” value is on record?
A: 1.76%

Q: For `CC(=O)Nc1ccc([C@H](C)C(=O)Nc2ncc(C(C)C)s2)cc1`, which Potency is on record?
A: 0.743 µM (active)

Q: With `COC1CCC(N(C(=O)C2CCC(C)CC2)c2cc(C3=CCCCC3)sc2C(=O)O)CC1` (stereo not given) as the compound, how does the “activity change, negative = cytotoxic” value read?
A: -23.5%

Q: With `O=C(O)c1ccccc1C(=O)Nc1ccc(-c2ccccc2)cc1` as the compound, how does the “activity change, negative = cytotoxic” value read?
A: -5.91%

Q: For `NCCS`, which “activity change, negative = cytotoxic” value is on record?
A: 41.4%

Q: With `CNC1CCC(N(Cc2cccc(-c3ccncc3)c2)C(=O)c2sc3c(F)ccc(F)c3c2Cl)CC1` (stereo not given) as the compound, how does the Potency read?
A: 23.5 µM (active)

Q: With `CC(=Cc1ccccc1)C=C1SC(=S)N(CC(=O)O)C1=O` as the compound, how does the “activity change, negative = cytotoxic” value read?
A: 76.8%

Q: Which Potency does the source give for `CCOC1OC(=O)C[C@H]1NC(=O)[C@@H]1CCCN1C(=O)[C@@H](NC(=O)c1ccc(N)c(Cl)c1)C(C)(C)C` (stereo not given in full) here?
A: 0.118 µM (active)

Q: For `CCCCC1C(=O)N(c2ccccc2)N(c2ccccc2)C1=O`, which “activity change, negative = cytotoxic” value is on record?
A: -15.6%
